Results taken from PubChem BioAssay (NCI).
Values joined by “and” are separate entries in the source; they are usually repeats but may differ in a detail not shown here. Equal entries are not always repeated. This is part of a sample that, as a whole, favours compounds with a hit. Of some 79,000 tested, about 15% had one in any assay. Active and inactive are the calls of the source. No stated cut-off is given here; in the data, active means growth inhibition above about 70%; inactive means the rest.

Columns and labels:
[1] = NCI Yeast Anticancer Drug Screen. Data for the rad50 strain (AID 155);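 further: 0% = growth of vehicle-only cultures of the same strain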; details: S. cerevisiae rad50 strain growth inhibition; at 50.0 µM; active compounds read high
Outline: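 Readout: growth inhibition relative to vehicle-treated cultures. Compound exposure was carried out in a genetically defined yeast strain deficient in DNA damage repair.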

[2] = NCI Yeast Anticancer Drug Screen. Data for the mec2-1 strain (AID 157); details: S. cerevisiae mec2-1 strain, at 50.0 µM, active compounds read high
Outline: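 Test agents were screened against the mec2-1 yeast strain, with defined DNA repair or cell cycle alteration. Growth was scored as inhibition against vehicle-only controls.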

[3] = NCI Yeast Anticancer Drug Screen. Data for the sgs1 mgt1 strain (AID 161);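 further: 0% = growth of cultures given vehicle only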; details: S. cerevisiae sgs1 mgt1 strain, at 50.0 µM, active compounds read high
Outline: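 Genetically altered yeast, compound exposure, growth inhibition relative to vehicle.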

[4] = NCI Yeast Anticancer Drug Screen. Data for the cln2 rad14 strain (AID 165);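 further: 0% = growth equal to vehicle treated cultures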; details: S. cerevisiae cln2 rad14 strain, at 50.0 µM, active compounds read high
Outline: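 Growth of compound-exposed yeast (cln2 rad14 genotype) measured and expressed as inhibition relative to vehicle.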

[5] = NCI Yeast Anticancer Drug Screen. Data for the bub3 strain (AID 167); details: S. cerevisiae bub3 mutant strain, at 50.0 µM, active compounds read high
Outline: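 Readout: yeast growth inhibition, expressed relative to vehicle-only wells. The test organism is a mutant strain from a panel with lesions in DNA repair or checkpoint genes.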

[6] = NCI Yeast Anticancer Drug Screen. Data for the mlh1 rad18 strain (AID 175); details: S. cerevisiae mlh1 rad18 strain growth inhibition; at 50.0 µM; active compounds read high
Outline: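 In this whole-cell yeast screen, a strain with altered DNA damage repair is challenged with compound, and its growth is measured against matched vehicle-treated controls.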

Measured: growth inhibition

[CH3][Sn]([CH3])([CH3])[O]C(=O)C(O)c1ccccc1 (stereo not given)
inactive: [1] 11.6% | [2] -7.7% | [3] 5.1% | [4] 9.4% | [5] -0.05% | [6] -2.3%

O=c1[nH]c2ccccc2c(=O)n1-c1ccccc1
inactive: [1] -8.1% | [2] -4.45% | [3] -1.05% | [4] -6.05% | [5] -2% | [6] -15.4%

NC(CCCCCP(=O)(O)O)C(=O)O (stereo not given)
inactive: [1] -38.8% | [2] -29.8% | [3] -63.3% | [4] -12.3% | [5] -17.4% | [6] -37.5%

Cn1c(=O)c2ncnnc2n(C)c1=O
inactive: [1] 31.6% | [2] 22.9% | [3] 27.9% | [4] 0.5% | [5] 36.8% | [6] 45.1%

CCN(CC)CCN1C(=O)NC(=O)C(CC)(c2ccccc2)C1=O (stereo not given)
inactive: [1] 4.1% | [2] 9.4% | [3] -6% | [4] 2.9% | [5] 8.05% | [6] 4.9%

COc1ccc(CCNC2(C#N)CCCCC2)cc1OC
inactive: [1] -9.5% | [2] -29.8% | [3] 0.05% | [4] 10.2% | [5] -5.75% | [6] -5.25%

CCCCSP(SCCCC)N1CCCCC1
inactive: [4] 31.1%
active: [1] 94.7% | [2] 89.4% | [3] 91.3% | [5] 79.8% | [6] 88%

C1CC[N-]CC1.CC(=N\O)/C(C)=N/O.CC(=N\O)/C(C)=N/O.[CH2-]Cl.[Co+2]
inactive: [1] 4.6% | [2] 14.8% | [3] 14.4% | [4] -31.6% | [5] 20.1% | [6] 27.9%

CCN1C[C@]2(COC)[C@H](O)C[C@H](OC)[C@]34C1[C@H]([C@H](OC)[C@H]23)[C@]1(OC(C)=O)[C@H]2[C@@H](OC(=O)c3ccccc3)[C@](O)(C[C@H]24)[C@@H](OC)[C@@H]1O
inactive: [1] 14.6% | [2] -4% | [3] 5.8% | [4] -6.85% | [5] 24.9% | [6] -69.3%

CCC[CH2][Sn]([CH2]CCC)([CH2]CCC)[CH2]S(=O)(=O)O
active: [1] 99.3% | [2] 98.8% | [3] 98.9% | [4] 98.2% | [5] 99.4% | [6] 99%

C/C=C1/CC(C)C(C)(O)C(=O)OCC2CCN3CCC(OC1=O)C23 (stereo not given)
inactive: [1] 13.5% | [2] -1.75% | [3] 6.8% | [4] 8.05% | [5] 23.1% | [6] 18.4%

CCC1(CC)COP(=S)(S)OC1
inactive: [1] 10.8% | [2] -17.8% | [3] -16.9% | [4] 10.1% | [5] -3.5% | [6] -3.2%

CC(C)C(=O)OCC1CCCN2CCCCC12 (stereo not given)
inactive: [1] 26.9% | [2] 26.4% | [3] 11.9% | [4] 19.2% | [5] 30.3% | [6] -35.2%

CC(=O)[O-].Cn1ccnc1CNCc1nccn1C.[Cu+2].[O-][Cl+3]([O-])([O-])[O-]
inactive: [1] 18.9% | [2] 3.2% | [3] 3.3% | [4] 18.6% | [5] -1.4% | [6] 5.25%

CCOC(=O)/C(=C/c1ccc[nH]1)P(=O)(OCC)OCC
inactive: [1] -28.6% | [2] -26.1% | [3] -31.8% | [4] 5.65% | [5] 6.6% | [6] -42.1%

CCOP(=O)(OCC)/C(C#N)=C/c1ccccc1OC
inactive: [1] 40.5% | [2] -1.3% | [3] 0.15% | [4] -4.65% | [5] -14.8% | [6] 27.6%

C=CCCOC(=O)CO[N+](=O)[O-]
inactive: [1] 6.8% | [2] -0.7% | [3] 5.35% | [4] 8.8% | [5] -4.25% | [6] 4.1%

C[N+](C)(C)CCP(=O)([O-])O
inactive: [1] -3.3% | [2] 0% | [3] 1.55% | [4] -13.1% | [5] -3.1% | [6] 5.45%

Nc1ccc(Cl)c(C(F)(F)F)c1
inactive: [1] 0.85% | [2] -16.6% | [3] -12.1% | [4] -18.4% | [5] -1% | [6] 2.6%

C/C=N/Nc1ccc([N+](=O)[O-])cc1[N+](=O)[O-]
inactive: [1] 10.5% | [2] -6.35% | [3] -11.8% | [4] -14.9% | [5] 3.3% | [6] 16.8%

CCCCC(CC)C(=O)NC(N)=O (stereo not given)
inactive: [1] 6.7% | [2] -20.1% | [3] -5.35% | [4] -22.4% | [5] -12.2% | [6] 4.1%

COc1cc2[nH]cc(CN(C)C)c2cc1OC
inactive: [1] 3% | [2] -0.55% | [3] -11.2% | [4] -18.9% | [5] -0.25% | [6] -7.35%

[CH3][Sn]([CH3])([n]1cnc2ccccc21)[n]1cnc2ccccc21
inactive: [1] 0.85% | [2] 9.9% | [3] 12.2% | [4] -4.85% | [5] 0.1% | [6] -3.45%

CC(C)(C)C[C](C)(c1ccccc1)[Sn]([CH3])([CH3])[CH3] (stereo not given)
inactive: [1] -14.2% | [2] 4.9% | [3] 8.4% | [4] 6.9% | [5] 1.2% | [6] 7%

Clc1ccc(N=P(c2ccccc2)(c2ccccc2)c2ccccc2)cc1.[Cl][Co][Cl]
inactive: [1] 49% | [2] 11.1% | [3] 44.5% | [4] 18.1% | [5] 22.1% | [6] 14.6%

Cc1[nH]cc2c1C(c1ccccc1F)=NCC(=O)N2
inactive: [1] 19.7% | [2] -3.5% | [3] 17.4% | [4] -13.7% | [5] 8.4% | [6] 0.1%

NC(N)=NOCC[C@@H](N)C(=O)O
inactive: [1] -0.5% | [2] -3.7% | [3] 8.85% | [4] 20.2% | [5] 1.4% | [6] 11.7%

CN1CN(c2ccccc2)C2(CCN(CC(C)(c3ccc(F)cc3)C3OCCCO3)CC2)C1=O (stereo not given)
inactive: [1] -22.9% | [2] -18.9% | [3] -21.9% | [4] -5.3% | [5] -27.1% | [6] 8.95%

COC1C=CC23c4cc5c(cc4COC2(O)CN(C)C3C1)OCO5 (stereo not given)
inactive: [1] -18.2% | [2] -26.2% | [3] -56.5% | [4] -4.5% | [5] -18.9% | [6] -28.6%

[CH3][Sn]([c]1ccccc1)[c]1ccccc1
inactive: [1] -4.15% | [2] 2.5% | [3] 2.45% | [4] -11% | [5] 1.2% | [6] -21.4%

N#CC1CCCCC1
inactive: [1] 0.4% | [2] -5.4% | [3] -0.35% | [4] -3.9% | [5] 4.65% | [6] 1.65%

CNC(C)C(O)c1ccccc1 (stereo not given)
inactive: [1] 15.3% and 4.1% | [2] -14.3% and -2.1% | [3] 7.45% and -21.6% | [4] 14.9% and 10.5% | [5] 10% and -5.85% | [6] 13.3% and 8.9%

O=P(N1CCOCC1)(N1CC1)N1CC1
inactive: [1] 15.4% | [2] -7.35% | [3] -0.15% | [4] 13.7% | [5] 9% | [6] 34.7%

CC(=O)Oc1cccc2c1C(=O)C(C(=O)C=O)C1C(C=O)OC(C)(C)OC21C (stereo not given)
inactive: [1] 29.6% | [2] 0.1% | [3] 33.6% | [4] 14.8% | [5] 16.8% | [6] 12.1%

CC1NCCc2c1[nH]c1cc(O)ccc21 (stereo not given)
inactive: [1] 4.55% | [2] -10.9% | [3] 5.5% | [4] -9.2% | [5] -21.5% | [6] 3.1%

CC1=CC(C)C/C=C/C2C3OC3(C)C(C)C3C(Cc4c[nH]c5ccccc45)NC(=O)C23C(=O)C=CC(=O)C1O (stereo not given)
active: [1] 88.4% | [2] 92.5% | [3] 92.6% | [4] 91% | [5] 91.3% | [6] 92.1%

CC[CH2][Sn]([CH2]CC)[CH2]CC.CC[CH2][Sn]([CH2]CC)[CH2]CC
active: [1] 99.2% | [2] 99.5% | [3] 99.5% | [4] 99.5% | [5] 98.6% | [6] 99.4%

Nc1ccncc1
inactive: [1] 4.35% | [2] -5.45% | [3] 10% | [4] 10.9% | [5] -2.55% | [6] 4.45%

O=c1[nH]c(=S)[nH]c(O)c1/C=C1\C=CC=N1
inactive: [1] -22.9% | [2] -3.95% | [3] -3.45% | [4] 1.85% | [5] 3.3% | [6] -14.1%

CCN(CC)C1=C(N(CC)CC)C(N(CC)CC)=C(N(CC)CC)C1=O.[C-]#[O+].[C-]#[O+].[C-]#[O+].[Fe]
inactive: [1] -45.6% | [2] -13.2% | [3] -22.1% | [4] -2.65% | [5] -16.6% | [6] -33.8%
